For 40 compounds, growth results are on record in PubChem BioAssay (NCI).

This is part of a sample that, as a whole, favours compounds with a hit. Of some 83,000 tested, about 20% had one in any assay.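 Each cell line was grown in a 96-well plate and treated with one concentration of compound for 48 hours. Values below 10 were considered active.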 Values without a mark were called inactive. Active and inactive are the calls of the source.

This experiment deals with T-47D breast. Briefly: NCI-60 one-dose screen, 48 h (100 = growth as untreated, 0 = no growth, -100 = all killed). The settings on record: 10 µM unless noted. As to the method:
Growth inhibition of the T-47D human tumor cell line is measured as a screen for anti-cancer activity. Cells are grown in 96 well plates and exposed to the test compound for 48 hours. Compounds are tested at a single concentration, which is 10^-5 M for most compounds. The reported endpoint is percent growth (GI% or GIPRCNT), where numbers from 0 - 100% represent growth inhibition, and numbers from -100% - 0 represent cell death. For example, a value of 40 represents 60% growth inhibition. A value of 0 means no net growth occurred over the course of the experiment. A value of -40 indicates 40% of cells at the beginning of the experiment died by the end of the experiment. A value of -100 means all cells are dead at the end of the experiment.
NCI-60 Human Tumor Cell Lines Screen was performed using the standard one-dose NCI protocol, which is described in more detail at https://dtp.cancer.gov/discovery_development/nci-60/default.htm.
Compounds with GIPRCNT values below 10 were considered active. Activity score was based on GIPRCNT using the following formula: […]
Score is 0 for GIPRCNT values of 100 or above, 50 for GIPRCNT values of 0, and 100 for GIPRCNT values of -100.
Consider `Clc1ccc(-c2cnc3nonc3n2)s1`, for which the growth is 58.4%.
As for `CC1=C(/C=C/C(C)=C/C=C(C(=O)O)\C(C)=C\C(=O)O)C(C)(C)CCC1`, the figure is 101%; as for `CCN(CC)CC(=O)Nc1c(C)cc(C(=O)NN)cc1C`, 90.8%.
On to `COc1cc2c(c(OC)c1O)C(=O)C(OC)C(c1ccc(O)c(O)c1)O2` (stereo not given), for which the growth is 50.3%.
As for `CC[C@H](C)[C@H](N)C(=O)O`, the figure is 104%; as for `Cc1cccc2nc3ccccc3c(Nc3ccc(NS(C)(=O)=O)cc3)c12`, 37.1%; as for `CCCCOC(=O)c1cc(O)c(O)c(O)c1`, 61%.
As for `COc1ccccc1CNCCCN1C(=O)c2ccc3c4c(ccc(c24)C1=O)C(=O)N(CCCOCCCCOCCCN)C3=O`, the figure is -56.8% (active).
As for `Oc1c(C(Nc2ccccc2Br)c2ccccc2)ccc2cccnc12` (stereo not given), the figure is 29.9%; as for `C[N+](C)(C)CCCCCCCCCC[N+](C)(C)C`, 88.6%; as for `c1ccc(-c2ccc(-c3ccccc3)[nH]2)cc1`, 89.6%.
For the compound `COc1cc(NCCC2CCCCN2)c2ncccc2c1OC` (stereo not given), the growth is 38%.
With `CCCCCCCCCCCC1=NC(C)(C)CN1CC(C)O` (stereo not given) the figure was 58.9%.
As for `C[C@@H]1N=C(c2ccc3ccccc3c2)Nc2nc3ccccn3c2C1=O`, the figure is 41.7%.
With `CCCCCCCCN(CCCCCCCC)C(=O)CCl` the figure was 89.7%; with `COc1cccc(-c2cc(-c3cccs3)c(C#N)c(=O)[nH]2)c1`, 93.3%; with `CCN(CC)c1ccc(/C=N/N=C(N)N)cc1`, 63.4%.
For `O=C(c1ccccc1)C1OC1C(=O)c1ccccc1` (stereo not given), the growth is -7.04% (active).
With `NC(=O)c1ccc[n+](Cc2ccccc2)c1` the figure was 106%; with `CCOC(=O)Cc1cc(Br)c(OCc2ccccc2)c(Br)c1`, 85.6%.
Turning to `C=C1C(=O)O[C@H]2[C@H]1CC/C(COC(=O)N[C@@H](Cc1c[nH]c3ccccc13)C(=O)OC)=C\CC[C@@]1(C)O[C@@H]21`, the growth was -16.9% (active).
With `CC1OC(n2c3ccccc3c3c4c(c5c6ccccc6[nH]c5c32)C(=O)N(CCN2CCOCC2)C4=O)CC(O)C1O` (stereo not given) the figure was 11%; with `CC(NC(=O)c1ccccc1)C(=O)Nc1ccccc1` (stereo not given), 117%.
Consider `CCN1C(=O)N(CC)C2C1NN=c1s/c(=C\c3ccc(Br)cc3)c(=O)n12` (stereo not given), for which the growth was 54.3%.
With `CC(CN1CCN(CC(C)Nc2ccnc3cc(Cl)ccc23)CC1)Nc1ccnc2cc(Cl)ccc12` (stereo not given) the figure was -21.3% (active); with `O=C(c1ccc(OCCN2CCCCC2)cc1)c1c(-c2ccc(O)cc2)sc2cc(O)ccc12`, 65.5%; with `ClCc1c(Cl)c(Cl)c(Cl)c(CCl)c1Cl`, -71.5% (active).
With `O=[N+]([O-])c1ccc(N/N=C/c2ccccc2O)nc1` the figure was 24%; with `C=CCOc1ccc2c(C)cc(=O)oc2c1`, 105%; with `CCCCCCCCCCCCCC`, 101%.
As to `CC(=O)c1ccc(N2C(=O)c3ccc(Oc4ccccc4)cc3C2=O)cc1`, the growth was 106%.
As for `COc1cccc(C2C(C#N)=C(N)Oc3cc4c(cc32)OCO4)c1` (stereo not given), the figure is 59.9%.
As for `CC(C)(C)[Si](C)(C)OC1[C@@H](CNC(N)=O)O[C@@H](n2cnc3c(NC(=O)Nc4ccccc4)ncnc32)[C@H]1O[Si](C)(C)C(C)(C)C` (stereo not given in full), the figure is 64.6%.
With `NS(=O)(=O)c1ccc(CCn2c(SCC(=O)N/N=C/c3cccnc3)nc3ccccc3c2=O)cc1` the figure was 65.9%; with `CC(=O)Nc1ccc(/C=N/N2CCCCCC2)cc1`, 100%; with `CCCCCN(CCCCC)C(=O)C(CCC(=O)O)NC(=O)c1ccc(Cl)c(Cl)c1` (stereo not given), 102%.
Consider `CC(C)CCSc1nc(-c2ccc(F)cc2)c(C#N)c(N2CCN(C)CC2)n1`, for which the growth was 68.3%.
For the compound `COc1ccc(-c2cc(-c3cn(-c4cccc(Cl)c4)nc3-c3ccc(OC)cc3)[nH]c(=S)n2)cc1`, the growth was 72.1%.
With `CSc1nc(N)c2[nH]c(-c3cc4ccccc4[nH]c3=O)nc2n1` the figure was 72.9%; with `NC(CCC(=O)NC(CS)C(=O)NCC(=O)O)C(=O)O` (stereo not given), 107%.
